# According to PubChem BioAssay (Tox21):
# Inconclusive results are not listed. A number with no mark means an inactive call. Calls follow the shape of the full dose curve.
# Experiment: qHTS assay for small molecule agonists of the antioxidant response element (ARE) signaling pathway - cell viability counter screen (AID 743203); also: nearly all actives have a fitted effect of over 55% in size
# Conditions: ARE-bla HepG2 viability, CellTiter-Glo luminescence, 16 h; series mostly up to 73.3 µM; viability change, negative = cytotoxic: at the top concentration
# Description: National Center for Advancing Translational Sciences [NCATS]
# NIH Chemical Genomics Center [NCGC]
# U.S. Environmental Protection Agency [EPA]
# National Institutes of Environmental Health Sciences [NIEHS]
# National Toxicology Program [NTP]
# U.S. Food and Drug Administration [FDA]
# Oxidative stress has been implicated in the pathogenesis of a variety of diseases ranging from cancer to neurodegeneration. The antioxidant response element (ARE) signaling pathway plays an important role in the amelioration of oxidative stress. The CellSensor ARE-bla HepG2 cell line (Invitrogen) can be used for analyzing the Nrf2/antioxidant response signaling pathway. Nrf2 (NF-E2-related factor 2) and Nrf1 are transcription factors that bind to AREs and activate these genes. The CellSensor ARE-bla Hep G2 cell line contains a beta-lactamase reporter gene under control of the Antioxidant Response Element (ARE) stably integrated into HepG2 cells. The activation of the report gene under culture conditions can be detected by fluorescence intensity. This cell line has been used to screen the Tox21 10K compound library to identify agonists that induce oxidative stress. The cytotoxicity of the Tox21 compound library against the ARE-bla cell line was tested in parallel by measuring the cell viability using CellTiter-Glo assay (Promega, Madison, WI) in the same wells.
# Tox21 Assay Protocol Summary:
# ARE-bla HepG2 cells were dispensed at 2,000 cells/5 ul/well in 1536-well white wall/solid bottom plates using a Multidrop Combi (ThermoFisher Scientific, Waltham, MA) dispenser. After the assay plates were incubated at 37C/5% CO2 for 5 hrs, 23 nL of compounds dissolved in DMSO, positive controls or DMSO only was transferred to the assay plate by a pintool work station (Kalypsys, San Diego, CA). The plates were incubated at 37C/5% CO2 for 16 hrs, followed by addition of 4 ul/well of CellTiter-Glo reagent into the assay plates using a Flying Reagent Dispenser (Aurora Discovery, San Diego, CA). After 30 min incubation at room temperature, the luminescence intensity in the assay plates was measured using a ViewLux (PerkinElmer, Shelton, CT) plate reader.
# % is scaled to controls: 0 for no effect and ±100 for the full control effect.
row,SMILES,"viability change, negative = cytotoxic"
1,N#Cc1c(Cl)cccc1Cl,2.51%
2,CC(=O)C(Cl)Cl,2.48% [at 94.8 µM]
3,c1cc2c(c(N3CCNCC3)c1)OCCO2,5.71%
4,COc1ccc(C(=O)N2CCCC2=O)cc1,7.39%
5,CC(N)=S,-5.51%
6,C=C(C)CN(CC)c1c([N+](=O)[O-])cc(C(F)(F)F)cc1[N+](=O)[O-],1.61%
7,CCC(C)n1c(=O)[nH]c(C)c(Br)c1=O (stereo not given),13.2%
8,CC(COc1ccc(Oc2ccccc2)cc1)Oc1ccccn1 (stereo not given),8.63%
9,Fc1ccc(C2(Cn3cncn3)OC2c2ccccc2Cl)cc1 (stereo not given),-0.689%
10,CCN(CC)c1nc(C)cc(OP(=S)(OC)OC)n1,1.26%
11,CC(C)CP(=S)(S)CC(C)C,1.7%
12,CC(C=O)Cc1ccc2c(c1)OCO2 (stereo not given),1.44%
13,CCCSP(=O)(OCC)Oc1ccc(Br)cc1Cl (stereo not given),14.6%
14,C(CCOCC1CO1)COCC1CO1 (stereo not given),6.26%
15,Clc1cccc(N2CCNCC2)c1,10.5%
16,COC(=O)c1ccccc1S(=O)(=O)NC(=O)N(C)c1nc(C)nc(OC)n1,2.95% [at 94.8 µM]
17,COc1cc2c(cc1OC)[C@@]13CCN4CC5=CCO[C@H]6CC(=O)N2[C@H]1[C@H]6[C@H]5C[C@H]43,0.891%
18,O=C1OC(=O)C2C1C1(Cl)C(Cl)=C(Cl)C2(Cl)C1(Cl)Cl (stereo not given),-4.88% [at 94.8 µM]
19,Nc1n[nH]c(N)n1,1.7% [at 94.8 µM]
20,COCC(=O)N(c1c(C)cccc1C)N1CCOC1=O,11.8%

row,SMILES,"viability change, negative = cytotoxic"
1,O=S(=O)(O)C(F)(F)C(F)(F)C(F)(F)C(F)(F)C(F)(F)C(F)(F)F,0.0587%
2,CCCCc1c(C)nc(NCC)[nH]c1=O,3.47%
3,O=C(O)C(Br)CBr (stereo not given),1.74% [at 94.8 µM]
4,CN1C(=S)CN=C(c2ccccc2)c2cc(Cl)ccc21,15.9%
5,CCOP(=S)(OCC)SCSP(=S)(OCC)OCC,-0.101%
6,CC(CC(C#N)(c1ccccc1)c1ccccc1)N(C)C (stereo not given),-0.291%
7,CCOC(=O)N(C)C(=O)CSP(=S)(OCC)OCC,-10.7%
8,CC(C)(C)OC(=O)c1ncn2c1[C@@H]1CCCN1C(=O)c1c(Br)cccc1-2,13.1%
9,O=[N+]([O-])c1cccc(O)c1,-2.91% [at 94.8 µM]
10,COP(=S)(OC)Oc1ccc(S(N)(=O)=O)cc1,9.24%
11,Cc1cccc(C#N)c1,0.284%
12,C=CCC1=C(C)[C@@H](OC(=O)[C@@H]2[C@@H](C=C(C)C)C2(C)C)CC1=O,-12%
13,CC(C(=O)c1ccccc1)N(C)C (stereo not given),-4.8%
14,CNC(=O)N(C)c1nc2ccccc2s1,-0.511%
15,Cc1cc(C)c(C(=O)P(=O)(C(=O)c2c(C)cc(C)cc2C)c2ccccc2)c(C)c1,-25.3%
16,CC(Oc1ccc(Oc2ncc(C(F)(F)F)cc2Cl)cc1)C(=O)O (stereo not given),-12.2%
17,COC(=O)c1ccccc1S(=O)(=O)NC(=O)Nc1nc(C)cc(C)n1,1.64%
18,NC(=S)C(N)=S,2.13%
19,O=C(O)c1ccc2[nH]cc(CCCCN3CC=C(c4ccccc4)CC3)c2c1,16.9%
20,ClCCCN1CCN(c2cccc(Cl)c2)CC1,-0.0745%
